KB-V1 MDR tox: qHTS assay for MDR1-selective chemotherapeutics: Primary screen using the drug-selected MDR subline cells KB-V1; KB-V1 MDR cells viability, CellTiter-Glo, 72 h; Potency, µM (top dose mostly 46.1 µM), hits mostly cytotoxic; actives 3.4% (n = 400,000); AID 1347076, 2019; note: potency is the fitted concentration of half-maximal effect; nearly all actives have a fitted effect of over 60% in size
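qHTS viability screen in drug-selected KB-V1 MDR cells: 72 h compound treatment at 37 degrees C, ATP luminescence end point.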
PI4K2A inh: qHTS for small molecular inhibitors of PI4K2A | Phosphatidylinositol 4-kinase type 2-alpha (Homo sapiens), Q9BTU6 | purified PI4K2A, ADP-Glo luminescence, 1 h; stronger effect = lower value | activity change, negative = inhibition, % at 76.9 µM | actives 0.13% (n = 420,000); in the data active = activity change below about -50%; inconclusive = mostly about -30% to -49%;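 note: -100% = wells without enzyme as full effect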
Target sequence (Q9BTU6 whole entry, looked up): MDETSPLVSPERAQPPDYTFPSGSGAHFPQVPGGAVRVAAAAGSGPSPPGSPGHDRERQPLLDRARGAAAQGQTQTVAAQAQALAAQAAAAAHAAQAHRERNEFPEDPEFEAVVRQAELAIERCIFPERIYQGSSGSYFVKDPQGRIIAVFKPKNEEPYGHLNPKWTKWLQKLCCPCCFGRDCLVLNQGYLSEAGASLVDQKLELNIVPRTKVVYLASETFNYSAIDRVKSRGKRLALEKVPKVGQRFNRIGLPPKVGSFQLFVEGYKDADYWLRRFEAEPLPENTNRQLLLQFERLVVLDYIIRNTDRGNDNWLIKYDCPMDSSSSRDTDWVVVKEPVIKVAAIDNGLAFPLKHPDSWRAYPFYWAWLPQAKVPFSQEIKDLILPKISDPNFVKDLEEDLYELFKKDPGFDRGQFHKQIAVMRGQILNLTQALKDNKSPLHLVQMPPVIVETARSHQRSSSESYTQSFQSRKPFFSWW
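Compounds are screened against recombinant PI4K2A using PI as substrate and ATP, the latter dispensed at 300 microM. Reactions run one hour at ambient temperature before ADP-Glo detection; full inhibition defined by wells lacking enzyme.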
Nrf2 block: Nrf2 qHTS screen for inhibitors; A549 ARE-Fluc reporter, luciferase luminescence, 18-24 h; Potency, µM (series often up to 46 µM), inactives show at the highest dose activity change, negative = inhibition, hits mostly inhibitors; actives 2.1% (n = 360,000); AID 504444, 2011; note: potency is the fitted concentration of half-maximal effect; nearly all actives have a fitted effect of over 60% in size
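Reporter: ARE-Fluc in A549. Exposure: 18-24 h, 37 °C, 5% CO2, 5% FBS OPTI-MEM. Readouts: fluorescent cytotoxicity (CellTiter-Fluor), then luminescent Nrf2 signal after BugLite.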
KB-3-1 cytotox: qHTS assay for MDR1-selective chemotherapeutics: Primary screen using the parental adenocarcinoma cell KB-3-1; KB-3-1 viability, CellTiter-Glo ATP luminescence, 72 h; Potency, µM (highest dose often 46.1 µM), most hits filed as cytotoxic; actives 1.4% (n = 400,000); AID 1347075, 2019; note: potency is the fitted concentration of half-maximal effect; nearly all actives have a fitted effect of over 60% in size
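72 h, 37 °C compound treatment of KB-3-1 parental cells; CellTiter-Glo added, 10 min, luminescence read. Data corrected against DMSO-only plates and normalized before curve fitting.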
Giardia kill: Small Molecules that selectively kill Giardia lamblia: qHTS; Giardia lamblia trophozoite viability; activity change, % at 7.66 µM, hits read low; actives 0.15% (n = 340,000); AID 540267, 2011; in the data active = activity change below about -80%; inconclusive = between about -30% and that limit;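 note: parasites exposed to compound for two days anaerobically before the ATP read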
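Compounds were tested on trophozoites seeded at 100 cells/well and held 48 hrs at 37 deg C anaerobically. An ATP-based luminescent kit measured the remaining live cells.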
A549 viability: Nrf2 qHTS screen for inhibitors: counterscreen for cytotoxicity. A549 ARE-Fluc cells, CellTiter-Fluor viability, 18-24 h. Potency, µM (series often up to 46 µM), for inactives: top-dose activity change, negative = cytotoxicity, most hits filed as inhibitors. actives 0.16% (n = 390,000). AID 504648, 2011; note: potency is the fitted concentration of half-maximal effect
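Cytotoxicity counterscreen: CellTiter-Fluor fluorescence was measured in A549 ARE_Fluc cells after 18-24 h of compound exposure in a concentration series. The subsequent BugLite luminescent read reports ARE-luciferase activity.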
Numbers without * were called inactive; i = inactive; ? = inconclusive; . = not tested or not shown; ! = repeats disagree. Hits are enriched below; roughly 5.7% of the tested compounds scored in any of these assays. Unless noted, calls come from the whole dose curve; as a rule, active = well fitted curve in the direction sought with a large enough effect; inconclusive = small, poorly fitted or top-dose-only effect, or another doubt; inactive = no such curve, though single readings can be large; an effect the other way counts as inactive or inconclusive. Unless noted, % is set by controls: 0 for no effect and ±100 for the full control effect.

SMILES	KB-V1 MDR tox	PI4K2A inh	Nrf2 block	KB-3-1 cytotox	Giardia kill	A549 viability
Cc1ccc(C2CN(C)C3(C(=O)Nc4ccccc43)C23COc2ccccc2C3=O)cc1 (centres undefined)	21µM*	0	?	?	10	1%
CCc1ccccc1OCC(=O)NC1CCCC1	13µM*	-3	2%	i	5	?
CCOC(=S)SCC(=O)Nc1nc(-c2ccc(Br)cc2)cs1	5.8µM*	51	?	5.2µM*	-11	-7%
CC(C)NC(=O)N(C)C[C@H]1Oc2c(NC(=O)Cc3ccccc3)cccc2C(=O)N([C@H](C)CO)C[C@@H]1C	i	-3	14%	i	20	1%
Cn1c(-c2c(N)n(C3CCCC3)c3nc4ccccc4nc23)nc2ccccc21	21µM*	1	?	16µM*	-27	-1%
CCO[C@@H]1OC(C(=O)N2CCN(Cc3ccc4c(c3)OCO4)CC2)=C[C@H](c2ccc(C(F)(F)F)cc2)[C@H]1CCCO	26µM*	-3	?	?	10	?
CCOC(=O)c1c(NC(=O)Nc2ccc(Cl)cc2)sc(C)c1C	i	-9	-15%	i	11	1%
C=CCNc1nc(-c2c(C)nc3ncccn23)cs1	i	-9	-26%	i	-1	-3%
CCN(CC)c1ccc(-c2nc(-c3ccco3)no2)cc1[N+](=O)[O-]	i	-2	0%	i	.	2%
CC1CCC(C(=O)NC(C(=O)N2CCN(c3ccccn3)CC2)C(C)C)CC1 (centres undefined)	3.3µM*	6	-5%	i	12	8%
COc1cccc(Cn2c(=O)sc3ccccc3c2=O)c1	i	7	-4%	i	4	1%
Oc1ccc(CNc2ccc(F)cc2F)c2cccnc12	.	.	10µM*	.	.	-17%
CN(c1ccccc1)S(=O)(=O)c1ccc(NC(=O)c2ccc(-c3ccccc3)cc2)cc1	?	-1	15µM*	i	-4	-21%
COC(=O)Nc1ccc(S(=O)(=O)NNC(=O)c2c(O)c3ccccc3[nH]c2=O)cc1	i	2	-1%	i	13	0%
O=C(NCCCn1ccnc1)c1cc(-c2cccs2)on1	15µM*	1	?	15µM*	10	17%
Cc1cccc(C)c1NC(=O)CN(C)S(=O)(=O)c1ccc2c(c1)n(C)c(=O)c(=O)n2C	?	0	13%	i	.	-4%
CCC(c1nnnn1CCOC)N(Cc1ccc(C)cc1)Cc1cc2cc(OC)ccc2[nH]c1=O (centres undefined)	23µM*	-5	1%	?	-13	-14%
COc1ccc(N2C[C@H](CSC)[C@@H](CC(=O)Nc3ccc(Br)cc3)C2=O)cc1	8.2µM*	-3	.	i	.	.
COc1ccc(S(=O)(=O)N2CCOCC2)cc1NC(=O)Cc1ccc2c(c1)OCCO2	18µM*	-2	5%	i	-2	6%
O=C(OCCN1CCN(C2CN(Cc3cn(Cc4ccccc4F)nn3)S(=O)(=O)C2)CC1)c1cc2ccccc2o1 (centres undefined)	.	-7	.	.	.	.
CS(=O)(=O)N(CC(=O)Nc1cccc(Cl)c1Cl)c1ccccc1	i	1	5%	i	-18	1%
O=C(c1ccc(CN2CCOCC2)cc1)N1CCC(Cc2ccccc2)CC1	21µM*	3	-14%	i	12	-1%
COC(=O)c1ccc(CN2CCc3ccc(NC(=O)c4ccncc4)cc3C2)cc1	13µM*	-7	-27%	?	-1	-17%
C/C(=N\Nc1nc(-c2ccccn2)nc2ccccc12)c1ccc(F)cc1	?	1	-10%	i	6	0%
CC1CCN(CC(=O)Nc2cccc(C(=O)Nc3cccc(C(F)(F)F)c3)c2)CC1	i	-2	30%	?	-8	?
COc1ccccc1NC(=S)NCc1ccccc1Cl	i	1	3%	i	9	0%
